Compounds with a hit are over-represented: about 1.5% of the library has one in this group of screens.
AI-2 QS mod = Vibrio harveyi AI-2 quorum sensing modulation. activity change, % at 7.5 µM. actives 0.4% (n = 300,000). Vibrio harveyi JMH597 AI-2 luminescence/OD600 ratio, 9 h; hits give low values; strain lacks LuxN and CqsS sensors; 0 = neutral-control median. AID 2094; in the data active = activity change below about -75%, passing the limit was not always enough;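 note: luminescence divided by OD600 gain over 9 h not by final OD600 alone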
ARNT TACC3 PPI = ARNT/TACC3 interaction disruption | Q9Y6A5 | AlphaScreen His-ARNT PAS-B/GST-TACC3 binding, luminescence; TACC3 fragment carries E629A point mutation | inhibition, % at 9.99 µM | actives 0.66% (n = 390,000) | AID 623870;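 active = mean inhibition of replicates at least 50% and at least half of replicates each reaching 50%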;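 note: 0% = complete ARNT plus TACC3 wells and 100% = ARNT alone without TACC3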
Rin1 Abl inh = blocks binding of human Rin1 to Abl; P00519+Q13671; TR-FRET Rin1/Abl binding, biochemical; inhibition, % at 7.35 µM; actives 0.4% (n = 360,000); AID 588664; in the data active = inhibition above about 5%, passing the limit was not always enough
HGIII-sPLA2 inh = Blocks human group III sPLA2 activity | Q9NZ20 | QFRET BODIPY PC-A2 liposome hydrolysis, fluorescence | inhibition, % at 12.2 µM | actives 0.56% (n = 370,000) | AID 743126;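 active = inhibition above mean plus 3 SD of compounds lying within the high and low control bounds, cut at about 19% in these data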;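 note: 0% = median of test compound wells and 100% = no enzyme DMSO wells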
Target sequence (Q9NZ20 whole entry, looked up): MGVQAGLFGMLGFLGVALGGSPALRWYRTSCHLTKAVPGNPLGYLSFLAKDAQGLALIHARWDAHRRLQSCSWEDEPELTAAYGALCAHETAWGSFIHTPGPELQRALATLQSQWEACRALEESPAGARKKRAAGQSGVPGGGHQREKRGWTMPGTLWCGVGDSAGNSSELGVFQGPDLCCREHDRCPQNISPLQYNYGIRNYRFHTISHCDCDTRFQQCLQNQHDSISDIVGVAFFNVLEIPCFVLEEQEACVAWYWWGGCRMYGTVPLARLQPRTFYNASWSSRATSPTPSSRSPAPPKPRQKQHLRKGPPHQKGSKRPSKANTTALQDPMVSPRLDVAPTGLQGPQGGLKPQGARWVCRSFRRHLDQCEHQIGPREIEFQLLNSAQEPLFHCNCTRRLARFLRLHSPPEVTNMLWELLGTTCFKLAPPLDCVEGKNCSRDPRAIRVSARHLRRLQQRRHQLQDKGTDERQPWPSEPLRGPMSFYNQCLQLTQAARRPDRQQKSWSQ
sPLA2 confirm = human GIII-sPLA2 inhibition, confirmation | shares compounds with HGIII-sPLA2 inh | recombinant hGIII-sPLA2, BODIPY PC-A2 QFRET fluorescence | inhibition, % at 12.2 µM | actives 34% (n = 2,000) | AID 743280;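 active = mean inhibition across triplicates above the hit cutoff set in the earlier primary screen, cut at about 19% in these data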;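 note: 0% = enzyme with DMSO and 100% = DMSO wells lacking enzyme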
535nm interf = 535nm fluorescence interference, HGIII-sPLA2 counter-screen. actives 8.5% (n = 2,000). shares compounds with HGIII-sPLA2 inh. inhibition, % at 12.2 µM. BODIPY FL product fluorescence interference, QFRET. AID 743282;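 active = average inhibition above the solvent-only control mean plus 3 SD, cut at about 6% in these data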;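 note: 0% = DMSO with substrate plus product and 100% = DMSO with substrate alone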
BODIPY interf DR = interferes with 535nm fluorescence in dose response counter-screen | IC50, µM | shares compounds with HGIII-sPLA2 inh | BODIPY FL product fluorescence interference, cell-free | AID 743455 | 240 tested, under 10 active;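 active = IC50 at or below 10 µM; inactive = IC50 above 10 µM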
Numbers without * were called inactive; / = not tested or not shown.

SMILES	AI-2 QS mod	ARNT TACC3 PPI	Rin1 Abl inh	HGIII-sPLA2 inh	sPLA2 confirm	535nm interf	others
C[C@@H](NC(=O)C[C@H]1CC[C@@H]2[C@H](COC[C@H](O)CN2C(=O)Nc2ccccc2)O1)c1ccccc1	/	-6	/	/	/	/
COCCN1CCn2c(nc3cc(NC(=O)Cn4nc(C)c5ccccc5c4=O)ccc32)C1	-26	-3	0	1	/	/
Cc1onc(-c2ccccc2)c1C(=O)NN=Cc1cc(Cl)cc(Cl)c1O	/	/	/	22*	17	11*
COc1cc(OC)cc(C(=O)NNC(=O)c2cc3ccccc3cc2O)c1	6	-1	0	10	/	/
O=S(=O)(N[C@H]1CC[C@H](CCn2cc(-c3cccc(F)c3)nn2)O[C@H]1CO)c1ccccc1	/	-1	/	/	/	/
COc1ccc(-n2c(SCC(=O)NNC(=S)Nc3ccccc3)nc3ccccc3c2=O)cc1	/	/	/	36*	39*	4	BODIPY interf DR=>122
COc1ccc(CN(C)C[C@@H]2OCCCC[C@@H](C)Oc3ccc(NC(=O)Nc4c(C)noc4C)cc3C(=O)N([C@H](C)CO)C[C@H]2C)cc1	/	0	/	/	/	/
COc1ccc(S(=O)(=O)N(C)C[C@@H]2Oc3ccc(NS(C)(=O)=O)cc3C(=O)N([C@H](C)CO)C[C@@H]2C)cc1	/	-10	/	/	/	/
CCCN(C)C[C@H]1OCCCC[C@@H](C)Oc2ccc(NC(=O)Nc3ccc(C(F)(F)F)cc3)cc2C(=O)N([C@H](C)CO)C[C@H]1C	/	9	/	/	/	/
O=C(CSc1ccccc1)NNC(=O)c1ccccc1O	-3	-1	-1	20*	9	-3
CCOC(=O)c1cnc2ccc(OCC)cc2c1NCc1ccccc1OC	7	0	-1	24*	-17	-25
COc1ccc(CCNC(=O)Nc2nc(C(N)C3CCCCC3)cs2)cc1OC (stereo not drawn)	/	/	-6	22*	5	-22
CCCc1cn(CC[C@H]2CC[C@H](NC(=O)C3CCC3)[C@@H](CO)O2)nn1	/	-8	/	/	/	/
Cc1ccccc1NC(=O)c1c(C)cc(=O)oc1C	16	-7	1	23*	-2	-6
CCCCCCN1CCN(C2CN(Cc3cn(CCCC(=O)OC)nn3)S(=O)(=O)C2)CC1 (stereo not drawn)	/	/	/	21*	-3	-6
COC(=O)C[C@@H]1CC[C@@H]2[C@H](COc3ccc(NC(=O)c4ccccc4)cc3C(=O)N2C)O1	/	-11	/	/	/	/
CCCNC(=O)COC(=O)c1cc2c(=O)n3ccccc3nc2s1	29	-6	0	19*	-4	-4
Cc1ccc(-c2ccc3c(c2)O[C@H](CN(C)C(=O)C2CC2)[C@H](C)CN([C@@H](C)CO)S3(=O)=O)cc1	/	0	/	/	/	/
COc1ccc(Br)cc1CN(C)C(C)C(=O)Nc1cc([N+](=O)[O-])ccc1OC (stereo not drawn)	6	4	1	20*	8	-8
COc1ccc(C(=O)NNC(=O)COc2ccc(Cl)cc2)c(OC)c1	-4	5	0	25*	12	-7
COc1cc(N(C)C)ccc1C=c1c2ccccc2n2c1cc(-c1ccccc1)[n+]2C	/	41*	-36	45*	52*	-19	BODIPY interf DR=>122
Cc1c(C)n(CCC#N)c2ccccc12	5	-11	0	21*	9	-2
COc1cccc(C(=O)Nc2ccc3c(c2)OC[C@H](C)N(CC2CC2)C[C@@H](C)[C@H](OC)CN(C)C3=O)c1	/	-3	/	/	/	/
CCCN1CCC(N2CCN(c3cccc(C(F)(F)F)c3)CC2)CC1	28	-6	3	2	/	/
COC(=O)CN1C(=O)[C@@H]2[C@H](C1=O)[C@@H]1CC(C(=O)OC)=C[C@@H](C(=O)OC)[C@@H]3C1=C(C(=O)[C@]3(C)NC(=O)c1ccccc1)[C@@H]2C	13	/	1	4	/	/
Cc1ccc(S(=O)(=O)N2CCOCC2)cc1-c1n[nH]c(=S)n1-c1ccccc1	/	-1	2	23*	11	-1
O=Cc1cn(-c2ccccc2)nc1-c1ccc(F)cc1	-10	-1	-3	1	/	/
CN1[C@H](C(=O)NC2CCC2)[C@@H](CO)[C@@H]2Cn3c(ccc(-c4cccc(F)c4)c3=O)[C@@H]21	/	0	/	/	/	/
CCCCNc1c(-c2ccc(SC(C)CC)cc2)nc2ccc(Cl)cn12 (stereo not drawn)	/	/	/	23*	-8	-7
C[C@@H]1CN([C@@H](C)CO)C(=O)Cc2cc(NS(=O)(=O)c3ccccc3)ccc2O[C@H]1CN(C)CC1CCCCC1	/	25	/	/	/	/

High-throughput results deposited in PubChem BioAssay by several laboratories.
